Results: PubChem BioAssay (NCI)
Compounds without any hit were thinned out: in the full panel of roughly 83,000, 20% have a hit.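 A percent growth of 40 corresponds to 60% growth inhibition; 0 means no net growth; -100 means all cells died. Active threshold: below 10.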 Values without a mark were called inactive. Active and inactive are the calls of the source.

Experiments:
Assay in all cases: NCI-60 one-dose screen, 48 h (100 = growth as untreated, 0 = no growth, -100 = all killed)
Conditions in all cases: 10 µM unless noted
[1] = tested on: HCT-15 colon
[2] = tested on: HT29 colon
[3] = tested on: SNB-75 CNS
[4] = tested on: SNB-19 CNS
[5] = tested on: U251 CNS
[6] = tested on: PC-3 prostate
[7] = tested on: SK-MEL-5 melanoma
[8] = tested on: UACC-62 melanoma
[9] = tested on: SK-MEL-28 melanoma

With `O=C(Nc1cccc(Br)c1)Oc1ccc(Cl)c2cccnc12` as the compound, how does the growth [1] read?
Its growth is 10.9% [100 µM].

And the growth [2]?
The growth was 70.5% [100 µM].

And the growth [3]?
The growth was 3.16% [100 µM] (active).

What about the growth [4] of the same compound?
Its growth is 27.8% [100 µM].

And the growth [5]?
Its growth is 20.2% [100 µM].

And the growth [6]?
Its growth is 20.2% [100 µM].

What about the growth [7] of the same compound?
The growth was 9.3% [100 µM] (active).

What about the growth [8] of the same compound?
The growth was -30.4% [100 µM] (active).

And the growth [9]?
The growth was 25% [100 µM].

How did the growth [1] turn out when `Oc1c(Br)cc(Cl)cc1C(c1cc(Cl)cc(Br)c1O)C(Cl)(Cl)Cl` was run?
Its growth is 17.2%.

And the growth [2]?
The growth was 10.1%.

What about the growth [3] of the same compound?
Its growth is 68.1%.

And the growth [4]?
The growth was 24.7%.

And the growth [5]?
The growth was 15.2%.

What about the growth [6] of the same compound?
The growth was 1.63% (active).

What about the growth [7] of the same compound?
The growth was -64.6% (active).

And the growth [8]?
Its growth is 13.3%.

And the growth [9]?
Its growth is 38.1%.

Which growth [1] does the source give for `CC(=O)ON=C1C=CC(=C(C#N)c2ccccc2)C=C1` here?
Its growth is 8.51% (active).

And the growth [2]?
Its growth is 82.2%.

What about the growth [3] of the same compound?
Its growth is 19.6%.

What about the growth [4] of the same compound?
Its growth is 82.5%.

And the growth [5]?
Its growth is 22.9%.

What about the growth [6] of the same compound?
Its growth is -1.95% (active).

What about the growth [7] of the same compound?
The growth was 48.1%.

And the growth [8]?
Its growth is 26.1%.

And the growth [9]?
The growth was 55.5%.

Which results are given for `C=CCOc1ccc(N=NC(C#N)C#N)cc1`?
growth [1]: 56.9%; growth [2]: 72.7%; growth [3]: 74.3%; growth [4]: 94%; growth [5]: 84.6%; growth [6]: 70.4%; growth [7]: 91.8%; growth [8]: 47.7%; growth [9]: 65.1%

Which growth [1] does the source give for `CCOC(=O)/C(=C\c1ccc(-c2ccccc2)cc1)C(C)=O` here?
The growth was 94.5%.

What about the growth [2] of the same compound?
Its growth is 104%.

And the growth [3]?
The growth was 88%.

What about the growth [4] of the same compound?
Its growth is 99.9%.

And the growth [5]?
The growth was 103%.

What about the growth [6] of the same compound?
Its growth is 107%.

What about the growth [7] of the same compound?
The growth was 98.7%.

And the growth [8]?
Its growth is 94.6%.

What about the growth [9] of the same compound?
The growth was 99.1%.

`Cc1c2ccccc2c(C)c2c1ccc1ccccc12` was tested. Which growth [1] did it give?
Its growth is 90.3%.

What about the growth [2] of the same compound?
The growth was 92.9%.

And the growth [3]?
Its growth is 88.1%.

And the growth [4]?
The growth was 103%.

What about the growth [5] of the same compound?
The growth was 94.5%.

And the growth [6]?
Its growth is 83%.

What about the growth [7] of the same compound?
The growth was 93.1%.

And the growth [8]?
The growth was 80.5%.

And the growth [9]?
Its growth is 92.8%.

How did the growth [1] turn out when `c1ccc2c(c1)Nc1cc3ccccc3cc1N2` was run?
Its growth is 17.5%.

And the growth [2]?
Its growth is 14.7%.

And the growth [3]?
Its growth is 32.6%.

What about the growth [4] of the same compound?
Its growth is 57.1%.

What about the growth [5] of the same compound?
The growth was 43%.

What about the growth [6] of the same compound?
The growth was 24.9%.

What about the growth [7] of the same compound?
Its growth is -75.7% (active).

And the growth [8]?
Its growth is 52.9%.

And the growth [9]?
The growth was 83.3%.

Which growth [1] does the source give for `O=C(O)c1ccc2c3c(ncnc13)-c1ccccc1C2=O` here?
The growth was 26.8%.

What about the growth [2] of the same compound?
Its growth is 59.2%.

What about the growth [3] of the same compound?
Its growth is 20.2%.

And the growth [4]?
Its growth is 38.1%.

And the growth [5]?
The growth was 60.6%.

And the growth [6]?
The growth was 55.5%.

What about the growth [7] of the same compound?
The growth was -69.3% (active).

What about the growth [8] of the same compound?
The growth was 12.6%.

And the growth [9]?
The growth was 29.8%.

With `CCCCCC(CCCCC)C(=O)O` as the compound, how does the growth [1] read?
Its growth is 98.2%.

What about the growth [2] of the same compound?
Its growth is 105%.

And the growth [3]?
Its growth is 89.9%.

What about the growth [4] of the same compound?
The growth was 103%.

And the growth [5]?
The growth was 85.5%.

And the growth [6]?
Its growth is 87.6%.

What about the growth [7] of the same compound?
The growth was 117%.

What about the growth [8] of the same compound?
The growth was 94.4%.

And the growth [9]?
Its growth is 111%.
